Results on 15 compounds are retold here after PubChem BioAssay (NCI).

Holding throughout (assay): NCI-60 one-dose screen, 48 h (100 = growth as untreated, 0 = no growth, -100 = all killed)
The test system of one assay is HCT-15 colon. Particulars: 10 µM unless noted.
For a further assay, the system named is HT29 colon. The settings on record: 10 µM unless noted.
Another assay deals with SNB-75 CNS. Particulars: 10 µM unless noted.
For another assay, the system named is SNB-19 CNS. The settings on record: 10 µM unless noted.
The subject of the next assay is U251 CNS. Particulars: 10 µM unless noted.
A further assay has as its system PC-3 prostate. Particulars: 10 µM unless noted.
In another assay the test system is SK-MEL-5 melanoma. Particulars: 10 µM unless noted.
Another assay relates to UACC-62 melanoma. The settings on record: 10 µM unless noted.
The next assay has as its system LOX IMVI melanoma. The settings on record: 10 µM.
The test system of the next assay is SK-MEL-28 melanoma. The settings on record: 10 µM unless noted.

The panel holds about 83,000 compounds, 20% with a hit somewhere; the sample as a whole holds those more often.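 For each line, cells grew in 96-well plates with the test compound present at a single concentration for 48 hours.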 A number with no mark means an inactive call. Calls of active or inactive are those of the source. The calls were made as follows: active = growth percent below 10; inactive = the rest.

`CN1C(=O)NC(c2ccc(Cl)cc2)(c2ccc(Cl)cc2)C1=O`: the growth with HCT-15 colon was 106%; in the assay with HT29 colon, 93%; with SNB-75 CNS it was 84.2%; in the assay on SNB-19 CNS, 105%; in the assay on U251 CNS, 94.9%; with PC-3 prostate, 84.6%. Besides, the growth in the assay with SK-MEL-5 melanoma was 98.9%; in the assay with UACC-62 melanoma it was 83.8%; with LOX IMVI melanoma, 96.2%; in the assay with SK-MEL-28 melanoma, 102%.

With `CC(c1ccccc1)N1C(=O)CSC1=S` (stereo unspecified), the growth was 9.14% (active) with HCT-15 colon; 1.08% (active) in the assay on HT29 colon; 19.9% with SNB-75 CNS; 104% in the assay on SNB-19 CNS; 17.3% with U251 CNS; 45.2% in the assay with PC-3 prostate. Further, the growth is 34.8% with SK-MEL-5 melanoma, 34.5% with UACC-62 melanoma, 16.1% in the assay with LOX IMVI melanoma and 46.9% with SK-MEL-28 melanoma.

For `O=c1cc(C(F)(F)F)[nH]c(=S)[nH]1`, the growth was 103% in the assay with HCT-15 colon; 108% in the assay on HT29 colon; 102% in the assay with SNB-75 CNS; 94.4% in the assay on SNB-19 CNS; 101% with U251 CNS; 116% with PC-3 prostate. The growth in the assay on SK-MEL-5 melanoma was 98.7%; in the assay on UACC-62 melanoma, 99.5%; in the assay with SK-MEL-28 melanoma, 105%.

Consider `CCC(C)c1c(N)n(S(=O)(=O)c2ccc(C)cc2)oc1=O` (stereo unspecified), for which the growth with HCT-15 colon was 100%; in the assay with HT29 colon, 93.5%; with SNB-75 CNS it was 88.9%; in the assay with SNB-19 CNS it was 106%; with U251 CNS it was 104%; with PC-3 prostate, 94.3%. The figures for the growth in the assay on SK-MEL-5 melanoma, with UACC-62 melanoma and in the assay on SK-MEL-28 melanoma were 100%, 101% and 119%, respectively.

Consider `O=C(O)C1CSC(c2ccccc2)N1` (stereo unspecified), for which the growth is 90.5% in the assay with HCT-15 colon; 91.7% in the assay with HT29 colon; 96.7% in the assay on SNB-75 CNS; 96.5% in the assay with SNB-19 CNS; 105% in the assay on U251 CNS; 92.6% with PC-3 prostate. In addition, the growth was 101% in the assay on SK-MEL-5 melanoma, 93% in the assay with UACC-62 melanoma, 102% in the assay on LOX IMVI melanoma and 99.6% in the assay on SK-MEL-28 melanoma.

Take `COc1ccc(/C=C\C(=O)/C=C/c2ccc(OC)cc2)cc1`: the growth is -13.7% (active) in the assay on HCT-15 colon; 49.3% with HT29 colon; 103% in the assay on SNB-75 CNS; 89.3% in the assay with SNB-19 CNS; 63.8% with U251 CNS; 62.3% in the assay with PC-3 prostate. Moreover, the growth was 91.7% in the assay with SK-MEL-5 melanoma, 70.4% in the assay with UACC-62 melanoma and 106% with SK-MEL-28 melanoma.

As for `CC1CN(CCO)CC(C)O1` (stereo unspecified), the growth in the assay on HCT-15 colon is 102%; in the assay with HT29 colon it was 114%; in the assay with SNB-75 CNS, 96.5%; in the assay with SNB-19 CNS, 102%; in the assay on U251 CNS, 102%; in the assay on PC-3 prostate it was 104%. In addition, the growth in the assay on SK-MEL-5 melanoma is 102%; with UACC-62 melanoma, 94.1%; in the assay on SK-MEL-28 melanoma it was 104%.

Regarding `N#Cc1ccc(OC(=O)Nc2cc(Cl)cc(Cl)c2)cc1`, the growth is 3.2% [100 µM] (active) in the assay with HCT-15 colon; 2.78% [100 µM] (active) with HT29 colon; -9.78% [100 µM] (active) with SNB-75 CNS; 15.4% [100 µM] with SNB-19 CNS; 4.68% [100 µM] (active) in the assay with U251 CNS; -9.43% [100 µM] (active) in the assay with PC-3 prostate. Also, the growth with SK-MEL-5 melanoma was -94.3% [100 µM] (active); in the assay on UACC-62 melanoma it was -33.1% [100 µM] (active); in the assay on SK-MEL-28 melanoma, 5.58% [100 µM] (active).

For `c1ccc(Nc2ccccn2)nc1`, the growth in the assay with HCT-15 colon is 95.7%; in the assay on HT29 colon, 100%; in the assay on SNB-75 CNS it was 82.3%; in the assay with SNB-19 CNS, 97.5%; in the assay on U251 CNS, 91.8%; in the assay with PC-3 prostate it was 95.9%. Moreover, the growth with SK-MEL-5 melanoma is 103%; in the assay on UACC-62 melanoma, 94.1%; in the assay on LOX IMVI melanoma it was 95.7%; in the assay on SK-MEL-28 melanoma, 118%.

As for `COc1ccc(C)cc1NC(=O)SC(C)C`, the growth was 102% [100 µM] in the assay on HCT-15 colon; 104% [100 µM] in the assay on HT29 colon; 82.4% [100 µM] in the assay with SNB-75 CNS; 99% [100 µM] with SNB-19 CNS; 104% [100 µM] in the assay with U251 CNS; 96.7% [100 µM] in the assay with PC-3 prostate. The growth was 96.3% [100 µM] with SK-MEL-5 melanoma, 87.5% [100 µM] in the assay on UACC-62 melanoma and 102% [100 µM] with SK-MEL-28 melanoma.

Turning to `CCC(=O)C1C(=O)c2ccccc2C1=O`, the growth is 113% with HCT-15 colon; 100% in the assay with HT29 colon; 83.1% with SNB-75 CNS; 109% in the assay with SNB-19 CNS; 105% in the assay on U251 CNS; 92.2% in the assay on PC-3 prostate. The growth with SK-MEL-5 melanoma was 110%; with UACC-62 melanoma it was 104%; in the assay with SK-MEL-28 melanoma, 120%.

As to `O=C(NCc1ccccc1)/C(=C/c1ccccc1)NC(=O)c1ccccc1`, the growth is 106% with HCT-15 colon; 92.9% in the assay with HT29 colon; 98.1% with SNB-75 CNS; 97.1% with SNB-19 CNS; 93.4% in the assay with U251 CNS; 88.5% in the assay on PC-3 prostate. The growth in the assay on SK-MEL-5 melanoma is 97.5%; in the assay on UACC-62 melanoma, 93.5%; with LOX IMVI melanoma, 98.3%; with SK-MEL-28 melanoma, 117%.

For the compound `Clc1ncnc2nc[nH]c12`, the growth with HCT-15 colon was 96.4%; in the assay on HT29 colon, 107%; in the assay with SNB-75 CNS it was 82.9%; in the assay on SNB-19 CNS, 96.4%; in the assay with U251 CNS it was 103%; in the assay on PC-3 prostate, 96.4%. Also, the growth is 98.9% in the assay on SK-MEL-5 melanoma, 91.1% in the assay with UACC-62 melanoma, 95.1% with LOX IMVI melanoma and 99.8% with SK-MEL-28 melanoma.

As for `CS(=O)CC(=N\O)/C(CS(C)=O)=N\O` (stereo unspecified), the growth with HCT-15 colon was 99%; in the assay on HT29 colon, 99.9%; in the assay on SNB-75 CNS, 96.5%; in the assay with SNB-19 CNS, 101%; in the assay with U251 CNS, 96.5%; in the assay on PC-3 prostate, 104%. Also, the growth with SK-MEL-5 melanoma was 103%; in the assay on UACC-62 melanoma it was 93.8%; in the assay on SK-MEL-28 melanoma it was 107%.

For `CCN(CC)CCOC(=O)Nc1c(C(C)C)cccc1C(C)C`, the growth with HCT-15 colon is 106%; in the assay with HT29 colon, 92.8%; in the assay on SNB-75 CNS it was 110%; in the assay on SNB-19 CNS, 99.6%; with U251 CNS it was 107%; in the assay with PC-3 prostate, 95.5%. The growth was 95.7% in the assay on SK-MEL-5 melanoma, 93.3% with UACC-62 melanoma and 111% in the assay with SK-MEL-28 melanoma.
